Our source for the inhibition values is PubChem BioAssay AID588335 (The Scripps Research Institute Molecular Screening Center, 2011).

In all, about 360,000 compounds went through this assay and about 4,500 (1.2%) were called active. Cut-off read from the data, not from the text of the source: active = inhibition above about 30%; inactive = the rest. The entries come from a sample that favours actives as a whole.

In general, inhibition refers to the relative decrease from the control value, in per cent.

This experiment in a line: inhibition of GDH and TPI enzymes – biochemical, absorbance, full deck, artefact control for M. tuberculosis FBA inhibitor project, primary screen (AID 588335).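 Note: 0% = DMSO wells and 100% = wells lacking the enzyme.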 To be noted: GDH-TPI coupled enzyme counterscreen, NADH absorbance; at 4.8 µM; stronger effect = higher value.
Turning to `O=C(Cc1c(F)cccc1Cl)N1CCN(C(=O)c2ccco2)CC1`, the inhibition was -4.08% (inactive). Next, `CC1(C)COC(c2cccn2Cc2ccccc2Cl)=N1`: 12.7% (inactive). Next, `O=C1c2ccccc2-c2ccccc2NC1O` (stereo not drawn): -4.42% (inactive). For `CCOC(=O)c1ccc(COC(=O)c2cc(=O)[nH]c3ccccc23)o1` the value was 7.46% (inactive); for `CC(=O)N1C(C)c2ccccc2C(C)(C)CC12CCCCC2` (stereo not drawn), 4.51% (inactive); for `CN1CCN(CCNC(=O)Nc2ccccc2[N+](=O)[O-])CC1`, 1.97% (inactive). Turning to `C=C1C2C[C@H](O)C(C)(C)[C@@]2(O)[C@H](O)C[C@]23C[C@@](C)(O)[C@H](CC[C@H]12)[C@H]3O` (stereo partly drawn), the inhibition was 5.18% (inactive).

On to `COc1ccccc1/C=C/C=N/n1c(-c2ccc(Cl)cc2Cl)n[nH]c1=S`, for which the inhibition is 34.7% (active).

As for `CCOc1ccc(/C=C(/NC(=O)c2ccccc2)C(=O)NCCC(=O)O)cc1`, the inhibition is 0.32% (inactive). For `N#CCCCn1c(O)c(N=NC(=O)C(O)c2ccccc2)c2ccccc21` (stereo not drawn) the value was 42% (active).

Turning to `COc1ccc(C(=O)N/N=C2\CCS(=O)(=O)c3ccc(F)cc32)cc1OC`, the inhibition is 32.9% (active). As for `CCOc1ccc(/C=N\NC(=O)c2c(C)nc3cc(C)ccn23)cc1`, the inhibition was 21.5% (inactive). With `COc1cc(-c2n[nH]c(=S)n2Cc2ccccc2)cc(OC)c1OC`, the inhibition was 3.29% (inactive). Next, `COc1cccc(Nc2ncccc2C(=O)O)c1`: 11.1% (inactive). Turning to `Cc1cc(=O)oc(C)c1C(=O)NCCN(C)Cc1ccccc1`, the inhibition is 45.1% (active). In the case of `CCc1ccc2c(c1)cc(CN(C(=S)Nc1ccccc1Cl)C1CC1)c1nnnn12`, the inhibition is 3.4% (inactive). Next, `CCOC(=O)c1sc(NC(=O)C(CC)Sc2nccn2C)nc1C` (stereo not drawn): 10.2% (inactive); `CCOC(=O)c1cc(S(=O)(=O)NCCc2ccc(OC)c(OC)c2)cn1C`: 1.68% (inactive); `O=C(CC1SC(N2CCOCC2)=NC1=O)Nc1ccccc1F` (stereo not drawn): 10.5% (inactive). `CC(C)(C)c1nnc2sc(SCC(O)=C(C#N)c3nc4ccccc4[nH]3)nn2c1=O`: the inhibition was 9.05% (inactive). Regarding `O=C1CCCC2=C1C(c1cccs1)n1nc(SCc3ccccc3)nc1N2` (stereo not drawn), the inhibition is 19.9% (inactive). For `O=C(O)CCn1c(SCc2cc(=O)n3ccccc3n2)nc2ccsc2c1=O` the value was 7.77% (inactive).

For the compound `Cc1ccc(OCC(=O)NCCCNC(=O)c2cccnc2)cc1C`, the inhibition is -5.28% (inactive). Take `O=C1c2cccc3cccc(c23)C(=O)N1c1cccc(O)c1`: the inhibition was 24.8% (inactive). With `CC(OC(=O)CNS(=O)(=O)/C=C/c1ccccc1)C(=O)Nc1ccc(S(=O)(=O)N2CCCC2)cc1` (stereo not drawn), the inhibition was -3.69% (inactive).

Regarding `COc1ccc(S(=O)(=O)N(C)CC(=O)Nc2ccc3c(c2)OCCO3)cc1OC`, the inhibition is 5.05% (inactive). For `CC(C)n1c(SCC(=O)Nc2ccccc2N2CCCCC2)nc2c1c(=O)n(C)c(=O)n2C` the value was 2.5% (inactive).

Turning to `Cc1cccc(C)c1-n1c(C)cc(/C=C2\C(=O)NN(c3ccccc3)C2=O)c1C`, the inhibition was 33% (active).

As to `Cc1ccc(C(=O)NNc2ncnc3ccccc23)cc1`, the inhibition is 43.8% (active). On to `CN(C(=O)CCNC(=O)Cn1ccc2ccccc2c1=O)c1ccc(Br)cc1`, for which the inhibition was 1.56% (inactive). For `COc1ccccc1C(=O)NC(=S)Nc1ccc(N2CCOCC2)cc1` the value was 19.6% (inactive).

For the compound `O=C(N/C(=C\c1ccc([N+](=O)[O-])cc1)C(=O)N1CCOCC1)c1cccc(Br)c1`, the inhibition is 28.7% (inactive). Next, `COC(=O)C1(C)CC1(c1ccccc1)c1ccccc1` (stereo not drawn): 4.61% (inactive); `CCN(CC(=O)NC(C)C)C(=O)c1cc(S(=O)(=O)N2CCCCC2)ccc1N1CCCCC1`: 2.16% (inactive).

Regarding `CCCCNC(=O)CSc1nc2n[nH]c(C)c2c(=N)n1-c1cccc(Cl)c1C`, the inhibition was 33.5% (active).

In the case of `COc1ccc(/C=C2\N=C3CCCN3C2=O)cc1`, the inhibition is 45.7% (active).

On to `CSCC[C@H](NC(=O)NCc1cccs1)C(=O)O`, for which the inhibition is -3.14% (inactive). Next, `COc1cc(/C=C/C(=O)OCC(=O)NCCCc2ccccc2)ccc1O`: 19.3% (inactive); `COc1cc(NC(=O)C2=CC(c3ccc(C)cc3)=NS(=O)(=O)N2C)cc(OC)c1OC`: 27.7% (inactive). Next, `O=c1oc2c(CN3CCCCC3)c(O)ccc2c2c1CCCCC2`: 30.6% (active); `O=C(NN=CC=Cc1ccccc1)C(O)C(O)C(=O)NN=CC=Cc1ccccc1` (stereo not drawn): 20.2% (inactive). Next, `CCOC(=O)C(C)n1cnc2c(nnn2-c2cccc(OC)c2)c1=O` (stereo not drawn): -6.44% (inactive); `COc1ccc(OC)c(/C=N/NC(=O)c2ccc[n+](CC(=O)c3ccccc3)c2)c1`: 11.2% (inactive); `O=C(O)c1ccc(NN=CC2=C(N3CCOCC3)/C(=C/c3ccccc3)CC2)cc1`: 22.9% (inactive). Turning to `CCOC(=O)c1c(C)n(C)c2ccc(OC)c(NS(=O)(=O)CC)c12`, the inhibition was 2.65% (inactive). Next, `O=C1NC(=O)C(CCc2ccccc2)(c2ccccc2)N1` (stereo not drawn): 2.63% (inactive); `COCCN1C(=O)C(=O)/C(=C(/O)c2ccc(S(=O)(=O)N3CCOCC3)cc2)C1c1ccc(OC)c(OC)c1` (stereo not drawn): 9.09% (inactive). Next, `CCOc1cc(/C=N/NC(=O)c2c(C)nc3ccc(Cl)cn23)ccc1O`: 52.2% (active); `COc1ccccc1CCNC(=O)CN1C(=O)NC2(CCCC2)C1=O`: 7.91% (inactive); `Cc1ccc(S(=O)(=O)NCc2cn3ccsc3n2)c(C)c1`: 7.83% (inactive). Take `CCOC(=O)c1ccc(N/C(=N/S(=O)(=O)c2ccccc2)c2ccccc2)cc1`: the inhibition is 10.9% (inactive). For `Cc1cccc(CCNS(=O)(=O)c2ccc(S(=O)(=O)NC3CCCC3)cc2)c1` the value was 10.9% (inactive). Next, `Cc1ccc(/C=N/NC(=O)C(NC(=O)c2ccccc2)c2n[nH]c(=O)c3ccccc23)cc1` (stereo not drawn): 1.58% (inactive). Next, `O=C(NCCCO)/C(=C\C=C\c1ccccc1)NC(=O)c1ccccc1Cl`: 34.7% (active); `CCN(CC)c1ccc(C(=O)NNC(=O)CCc2nc3ccccc3c(=O)[nH]2)cc1`: 30.9% (active); `CCOc1ccc(-n2c(SCC(=O)Nc3ccc(OC)cc3)nc3sc4c(c3c2=O)CCN(C)C4)cc1`: 19.9% (inactive). With `CN(Cc1c(F)cccc1Cl)C(=O)COC(=O)Cn1cnc2ccccc2c1=O`, the inhibition is 7.14% (inactive). For `O=C(N/N=C/c1ccco1)c1ccc(C(=O)N/N=C/c2ccco2)o1` the value was 47.5% (active).
